TRPML1 ag = agonists of human TRPML1 channel; Q9GZU1; TRPML1-expressing cells, Ca2+ dye fluorescence, FDSS; activation, % (no concentration beside the values); 0.12% of 410,000 active; in the data active = activation above about 50%; inconclusive = mostly about 30% to 49%; note: 0% is about no effect
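Cells: TRPML1-DL, 1X Tet inducer, ~16 h at 37 degrees C/5% CO2. Dye: ABD Ca8 no-wash + quencher, 45-90 min RT. Read: 10 s baseline, compound add, 110 s agonist phase; 54-4 EC80 (4uM final), 110 s antagonist phase.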
TRPV1 PAM = enhances activation of the human vanilloid receptor TRPV1 | Q8NER1 | TRPV1-expressing cells, Fluo-8 calcium influx, capsaicin EC20 potentiation | potentiation, % at 8.33 µM | 0.02% of 320,000 active | AID 540277; in the data active = potentiation above about 80%; inconclusive = between about 30% and that limit; note: 0% is about no effect
Target sequence (Q8NER1 whole entry, looked up): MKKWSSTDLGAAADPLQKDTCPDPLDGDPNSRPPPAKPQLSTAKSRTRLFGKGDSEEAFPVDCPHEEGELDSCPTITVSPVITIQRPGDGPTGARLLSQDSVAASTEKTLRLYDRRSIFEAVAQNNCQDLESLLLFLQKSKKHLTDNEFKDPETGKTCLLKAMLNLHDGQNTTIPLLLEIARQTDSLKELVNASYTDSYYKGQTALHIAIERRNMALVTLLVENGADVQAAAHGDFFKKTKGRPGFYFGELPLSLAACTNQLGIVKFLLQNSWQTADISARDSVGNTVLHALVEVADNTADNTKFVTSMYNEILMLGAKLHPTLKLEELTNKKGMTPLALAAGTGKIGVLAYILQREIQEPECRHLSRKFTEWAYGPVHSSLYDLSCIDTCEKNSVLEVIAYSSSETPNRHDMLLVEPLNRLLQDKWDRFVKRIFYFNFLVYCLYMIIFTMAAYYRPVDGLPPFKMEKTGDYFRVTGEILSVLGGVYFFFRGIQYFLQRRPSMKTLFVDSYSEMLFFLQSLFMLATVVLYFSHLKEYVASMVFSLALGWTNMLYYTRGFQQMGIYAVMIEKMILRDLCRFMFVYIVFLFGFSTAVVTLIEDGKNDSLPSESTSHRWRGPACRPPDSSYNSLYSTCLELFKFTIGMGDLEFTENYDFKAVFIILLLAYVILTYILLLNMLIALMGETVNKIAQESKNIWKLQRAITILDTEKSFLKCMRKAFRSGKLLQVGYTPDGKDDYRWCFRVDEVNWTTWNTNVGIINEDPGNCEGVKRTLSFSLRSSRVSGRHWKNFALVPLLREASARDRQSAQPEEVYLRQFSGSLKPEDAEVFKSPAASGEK
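Fluo-8 calcium influx in TRPV1-expressing cells, kinetic read (ex 480/em 520 nm). Compound added and read 3 min for agonist activity, followed by capsaicin at EC20 final and 2 min further read for enhancement.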
hERG WT inh = inhibitors of human wildtype KCNH2 potassium channel. U2OS, BacMam KCNH2, thallium flux FluxOr; hits give low values. 0.37% of 340,000 active. Q12809. AID 720551. activity change, % at 1.84 µM;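 active = maximum activity change below -70%; inconclusive = maximum activity change between -70% and -50%; inactive = maximum activity change above -50%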; note: % is set by controls: 0 for no effect and ±100 for the full control effect
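U2OS cells transduced with wild-type KCNH2 virus are loaded with FluxOr dye for 45 min, and thallium flux is measured in kinetic reads before and after stimulation buffer. Rate constants are normalized to DMSO controls.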
TRPML1 inh = human mucolipin-1 channel inhibition; Q9GZU1; TRPML1-inducible cells, Ca2+ dye fluorescence, FDSS; hits give low values; inhibition of EC80 agonist-evoked calcium signal; activity change, negative = inhibition, % (concentration not given with the values); 0.02% of 390,000 active; AID 624415; in the data active = activity change below about -50%; inconclusive = between about -30% and that limit;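 note: stimulus is agonist 54-4 at its EC80 concentration; % is set by controls: 0 for no effect and ±100 for the full control effect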
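Calcium fluorescence in TRPML1-DL cells induced overnight with Tet: a 110 s read after compound pin addition, then a 110 s antagonist read after challenge with 54-4 at 4 uM final (EC80).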
TRPV1 agonist = activates the human vanilloid receptor TRPV1; TRPV1-expressing cells, Fluo-8 calcium influx, agonist mode; activation, % at 8.33 µM; 0.19% of 320,000 active; AID 540275; in the data active = activation above about 80%; inconclusive = between about 30% and that limit; note: 0% is about no effect
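TRPV1-expressing cells were cultured overnight at 35.5C and loaded with Fluo-8 calcium dye for 40 to 90 min at room temperature. After a 10 s baseline, compound was added and calcium influx was read kinetically for 3 min (ex 480/em 520 nm).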
KCNH2 3.1 inh = KCNH2 3.1 (human) potassium channel inhibition; U2OS KCNH2 3.1, thallium flux FluxOr; hits give low values; activity change, % (tested at about 1.8 µM); 0.95% of 340,000 active; AID 720553;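 active = maximum activity change below -70%; inconclusive = maximum activity change from -70% to -50%; inactive = maximum activity change above -50%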;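 note: thallium influx rate constant from kinetic fluorescence after stimulation buffer; % is set by controls: 0 for no effect and ±100 for the full control effect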
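Measured as rate of thallium-driven FluxOr signal in transduced U2OS cells carrying the 3.1 channel, read kinetically for 2 min upon stimulation; values are rate constants scaled to DMSO control wells.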
Starred values were filed as active, the others as inactive; ? = inconclusive; · = no result shown. An excerpt weighted towards active compounds, which were near 1.3% of everything screened.

SMILES	TRPML1 ag	TRPV1 PAM	hERG WT inh	TRPML1 inh	TRPV1 agonist	KCNH2 3.1 inh
CNC(=O)Nc1ccccc1F	0	-2	-241*	80	-2	7
N=c1c2c(-c3ccccc3)c(-c3ccccc3)n(Cc3ccco3)c2ncn1Cc1ccccc1	-1	-12	-18	20	19	-25
Cn1nnnc1SCSc1nnnn1C	0	-6	2	-11	1	1
Cc1cc(=O)c2cc(C(=O)Nc3ccc(C)c(C)c3)ccc2[nH]1	0	·	·	9	·	·
Cc1ccc(NC(=O)CSc2nc3ccccc3c(=O)n2CCCN2CCCCC2)cc1Cl	1	0	-15	-8	0	-74*
C=CCCCCCCCCc1nc(SCC(=O)O)n[nH]1	0	5	3	8	2	-8
CSCC[C@@H](CO)NC(=O)c1ccc2nc(C3CCCCC3)oc2c1	0	0	0	-7	3	8
CCC[N+](CC#Cc1ccccc1)(CCC)CC(=O)OC	0	3	5	-17	-2	5
CC1(C)CC(=O)C=C(c2cccc(OC(=O)c3ccc(-c4ccccc4)cc3)c2)C1=O	0	·	-142*	11	·	-156*
OCC1(Cc2ccccc2)CCCN(Cc2ccc(-c3ccco3)cc2)C1 (configuration not stated)	0	-5	-4	-23	12	-26
O=C(CCN1CCCCC1)N1CCc2c([nH]c3ccccc23)C1c1cccnc1 (configuration not stated)	0	·	?	-11	·	-73*
CCCCCCOc1ccc(CC(=O)O)cc1	0	·	·	·	·	·
Cc1ccsc1C(=O)C1CCCN(Cc2cccn2-c2ccc(Cl)cn2)C1 (configuration not stated)	0	-4	-107*	-8	6	-15
S=c1[nH]nc(-c2ccccc2)n1/N=C/c1cccc(Br)c1	3	1	-3	7	0	-93*
Oc1cc2cc(-c3csc(-c4ccc(F)cc4)n3)cc3c2n1CCC3	-1	·	·	·	·	·
COc1ccc(-n2nc(C(=O)NCC(=O)NCCCN3CCCCCC3)c3ccccc3c2=O)cc1Cl	0	81*	2	-10	-2	-86*
O=C(c1cc(Sc2cccc(Cl)c2)nc2ccccc12)N1CCN(c2ccccn2)CC1	3	-12	1	12	8	-6
CC(=NNC(=O)c1ccncc1)c1ccc2ccccc2c1O	79*	·	-29	-21	·	·
FC(F)Sc1ccc(Nc2ncnc3nc[nH]c23)cc1	2	17	-7	9	83*	5
O=C(Nc1ccc(N2CCN(C(=O)c3cccs3)CC2)cc1)c1ccc(Br)o1	0	-5	4	16	3	4
CCN(CC)c1ccc2cc(C(=O)Nc3ccccn3)c(=O)oc2c1	10	-9	-11	-15	29	-7
O=C1OC(c2ccccc2)(c2ccc(O)cc2)c2ccccc21 (configuration not stated)	15	·	-1	51	·	13
O=C(C[n+]1c(Cl)ccc2ccccc21)c1ccc2ccccc2c1	0	·	·	·	·	·
CC(NCc1cccc(OCc2ccccc2)c1)C(O)c1ccccc1 (configuration not stated)	0	6	22	-2	-2	-148*
CN(C)c1c(Cl)cc(/C=C/c2ccnc3ccccc23)cc1Br	-1	·	·	·	·	·
SMILES	TRPML1 ag	TRPV1 PAM	hERG WT inh	TRPML1 inh	TRPV1 agonist	KCNH2 3.1 inh
Cc1oc(-c2ccccc2Cl)nc1CS(=O)CC(=O)NC1CC1 (configuration not stated)	3	3	-261*	-19	1	8
CC(NC(=S)Nc1ccccc1Cl)C(c1ccccc1)N1CCOCC1 (configuration not stated)	80*	-10	-7	-7	22	1
O=C(O)CC/C(=N\NC(=O)c1ccncc1)c1ccccc1	0	19	-134*	82	6	-161*
COc1cc(Cl)c(C)cc1NC(=O)CC1Oc2ccccc2NC1=O (configuration not stated)	1	·	·	-5	·	·
O=[N+]([O-])c1ccc(N/N=C\c2cccnc2)nc1	0	-11	·	15	-3	-95*
CC(NC(=O)CCc1nnc(-c2ccc(-c3ccccc3)cc2)o1)c1nccs1 (configuration not stated)	0	-1	16	-23	0	-1
CN(C(=O)CSc1nc2ccc(NC(=O)c3ccco3)cc2s1)c1ccccc1	0	·	·	36	·	·
Cc1cccc(C)c1NC(=O)c1ccccc1C(=O)O	-1	-5	8	-2	2	-4
CC1(C)CC(=O)C2=C(C1)N=C1SCCC(=O)N1C2c1ccccc1 (configuration not stated)	1	-15	-12	-12	10	-71*
CCOC(=O)C1(CCOc2ccccc2)CCN(Cc2cccn2-c2ncccn2)CC1	0	1	-90*	-5	-1	-101*
Cc1ccc(SC[C@H](CC(C)C)N2CCN(CCc3ccccc3)CCC2=O)cc1	1	-11	·	4	25	·
COc1ccc(C[C@H]2CN3C(=NC[C@@H]3Cc3ccccc3)N2CCNC(=O)CCC2CCCCC2)cc1	0	-2	-145*	25	-1	?
COc1ccc(S(=O)(=O)N/N=C\c2ccc([N+](=O)[O-])o2)c(OC)c1	-1	-12	-1	-5	-2	0
Cc1nc2cc(NC(=O)Nc3cccc([N+](=O)[O-])c3)ccc2n1C	0	-28	2	33	-3	-75*
CCCN1CNc2c(c(=O)[nH]c(=S)n2CCc2cccc(OC)c2OC)C1	0	·	·	·	·	·
O=c1oc2cc(O)ccc2cc1-c1nc2c(s1)CCc1ccccc1-2	83*	-13	-157*	-6	83*	-32
CCc1nc2nc(C)cc(Nc3cc(C)ccc3C)n2n1	0	·	·	26	·	·
CCOC(=O)c1ccc(NC(=O)NCc2ccccc2OC)cc1	0	16	5	3	84*	5
Cc1ccccc1-c1noc(-c2ccc(N3CCN(C)CC3)c([N+](=O)[O-])c2)n1	-1	·	·	-2	·	·
CCCCn1c(=N)n(CC(O)COc2ccc(C)cc2)c2ccccc21 (configuration not stated)	0	13	-83*	-3	2	-90*
CC(=O)Nc1ccc(Nc2c3c4c(cccc4n(C)c2=O)C(=O)c2ccccc2-3)cc1	2	-18	-15	1	6	-13
COC(=O)COc1ccc(/C=N/NC(=O)CN(c2ccccc2OC)S(=O)(=O)c2ccccc2)cc1	0	3	-21	-10	-3	-89*
CC(C)(C)OC(=O)[C@H](Cc1ccccc1)NC(=O)c1nc[nH]c1C(=O)NCC(=O)OCc1ccccc1	3	-1	-3	-12	?	-19

Screens (PubChem)
